Results reported in PubChem BioAssay (NCATS).
Inconclusive results are not listed. Calls of active or inactive are those of the source. Calls come from the whole dose curve. Residues, ends and D or L forms follow the SMILES beside them. *: point of attachment. Hexanoyl = CCCCCC(=O)*

test: qHTS for inhibitors of Rabies Virus screened against the NCATS CANVASS Library (AID 1347402); details: Rabies virus infection cell assay; series mostly up to 45.9 µM; activity change, negative = inhibition: at the top concentration; note: 0% is about no effect

For `C[C@@H]1O[C@@H](Oc2c(-c3ccc(O)cc3)oc3cc(O)cc(O)c3c2=O)[C@H](O)[C@H](O)[C@H]1O`, which “activity change, negative = inhibition” value is on record?
Its value is -2.11% (inactive).

Which “activity change, negative = inhibition” value does the source give for `O=C1CCC(=O)N(O)CCCCCNC(=O)CCC(=O)N(O)CCCCCNC(=O)CCC(=O)N(O)CCCCCN1` here?
The value was -13% (inactive).

Which “activity change, negative = inhibition” value does the source give for `CC(C)(Br)[C@@H](Cl)C[C@H](Br)[C@](C)(Cl)/C=C/Br` here?
The value was -28.5% (inactive).

Which “activity change, negative = inhibition” value does the source give for `CC1(C)C=Cc2c(ccc3c2OC[C@@H](c2ccc(O)cc2O)C3)O1` here?
The value was -31.3% (inactive).

Which “activity change, negative = inhibition” value does the source give for `O=Cc1ccc2n1C[C@@]1(C[C@H](O)[C@@H](CO)O1)OC2` here?
The value was 4.33% (inactive).

For `CC12C[C@]3(O)O[C@@H](O1)[C@]1(COC(=O)c4ccccc4)[C@@H]3CC21OC1OC(CO)C(O)C(O)C1O` (some centres not stated), which “activity change, negative = inhibition” value is on record?
Its value is -4.13% (inactive).

For `CC(C)=CCC[C@]12c3cc4c(cc3CC[C@@]1(C)[C@H](C)CC[C@@H]2O)[nH]c1ccccc14`, which “activity change, negative = inhibition” value is on record?
The value was -2.51% (inactive).

For `O=C(O)[C@@]12COC3(O)C1CCN1CC[C@H]3[C@@H]1c1c2[nH]c2ccccc12`, which “activity change, negative = inhibition” value is on record?
Its value is -9.84% (inactive).

With `Oc1ccc(C2c3c(O)cc(O)cc3[C@@H]3C(c4ccc(O)cc4)c4c(O)cc(O)cc4[C@H]23)cc1` (some centres not stated) as the molecule, how does the “activity change, negative = inhibition” value read?
The value was -26.7% (inactive).

For `O=C(O)CC1OCc2c(O)cccc21` (configuration not stated), which “activity change, negative = inhibition” value is on record?
Its value is -1.57% (inactive).

Which “activity change, negative = inhibition” value does the source give for `CCCCCC(=O)N[C@@H](CC(C)C)C(=O)N[C@H](C=O)CCC(=O)O` (Hexanoyl-Leu-Glu-aldehyde) here?
Its value is 5.6% (inactive).

With `C[C@@]12CCC[C@@](C)(C(=O)O)[C@H]1CC[C@]13C[C@H]4C[C@H](O[C@@]4(C)C1)[C@H]32` as the molecule, how does the “activity change, negative = inhibition” value read?
The value was -22.6% (inactive).

With `C/C1=C/[C@@H](C)[C@H](O)[C@@H](O)/C=C/CC/C=C/C(=O)O[C@@H]1[C@H](C)C(=O)/C=C/CC1CC(=O)NC(=O)C1` as the molecule, how does the “activity change, negative = inhibition” value read?
Its value is 11.6% (inactive).

Which activity change, negative = inhibition does the source give for `COc1ccc2oc3c(OC)c(OC)c(OC)c(OC)c3c(=O)c2c1` here?
The activity change, negative = inhibition was -7.41% [at 9.14 µM] (inactive).

With `C=C[C@@]1(C)CC[C@@H]([C@H](C)C(=O)/C=C/C(C)C)O1` as the molecule, how does the “activity change, negative = inhibition” value read?
Its value is 0.952% (inactive).

Which “activity change, negative = inhibition” value does the source give for `O=Cc1ccc2n1C[C@]1(OC2)O[C@H](CO)[C@@H](O)[C@@H]1O` here?
The value was -12.4% (inactive).

With `C/C=C/C=C/C1(O)C2C=C3C(=O)CC45C(=O)C(O)=C(C)C(=O)C4C1C1(C(=O)C(O)=C(C)C(=O)C351)C2C` (configuration not stated) as the molecule, how does the “activity change, negative = inhibition” value read?
Its value is 1.29% (inactive).

With `C=CC(C)(C)C(=O)[C@@H](C)[C@@H]1CC[C@@](C)(C=C)O1` as the molecule, how does the “activity change, negative = inhibition” value read?
The value was 11.4% (inactive).

With `O=C1C[C@@H](c2ccc(O)c(-c3c(O)cc(O)c4c3O[C@H](c3ccc(O)cc3)CC4=O)c2)Oc2cc(O)cc(O)c21` as the molecule, how does the “activity change, negative = inhibition” value read?
The value was -7.3% [at 27.4 µM] (inactive).

Which “activity change, negative = inhibition” value does the source give for `COc1cc2ccc(=O)oc2c(O)c1O[C@@H]1O[C@H](CO)[C@@H](O)[C@H](O)[C@H]1O` here?
Its value is 7.6% [at 27.4 µM] (inactive).

With `C[C@@H](O)[C@H]1OC(=O)C=C2[C@]3(C)[C@H]4[C@H](OC(=O)[C@@]4(C)[C@@H](O)[C@H]4O[C@H]43)[C@H]3O[C@@]231` as the molecule, how does the “activity change, negative = inhibition” value read?
Its value is 6.7% (inactive).

With `CNc1ccc(Cl)cc1C(=O)OC[C@]1(C)[C@H]2CC[C@]3(C)[C@@H](C[C@@H](OC)[C@H](C)[C@H]3C3=C(O)C(=O)OC3O)[C@]2(C)CC[C@H]1O` (some centres not stated) as the molecule, how does the “activity change, negative = inhibition” value read?
The value was -5.13% (inactive).

Which “activity change, negative = inhibition” value does the source give for `COc1c(O)cc2oc(-c3ccccc3)cc(=O)c2c1O` here?
The value was -20.1% (inactive).

With `COc1cc(O)c2c3c(c(O)cc(C)c13)C(=O)OC2` as the molecule, how does the “activity change, negative = inhibition” value read?
Its value is -1.84% (inactive).

For `O[C@H]1c2ccccc2-c2c3c(cc4c2[C@@H]1NCC4)OCO3`, which “activity change, negative = inhibition” value is on record?
Its value is -20.4% (inactive).

With `CN1CCc2cc3c(c4c2C1(C)C(=O)c1cc(O)ccc1-4)OCO3` (configuration not stated) as the molecule, how does the “activity change, negative = inhibition” value read?
Its value is -17.4% (inactive).

For `C[C@@]12C[C@@H](C[C@@H]3C(=O)O[C@@H](c4ccoc4)[C@H](OC(=O)c4ccccc4)[C@@H]31)OC2=O`, which “activity change, negative = inhibition” value is on record?
Its value is -29.9% (inactive).
